Assay outcomes: PubChem, National Center for Advancing Translational Sciences (NCATS)
SMN2 splice enh = enhancers of SMN2 splice variant expression | HEK293 SMN2-luciferase splicing reporter, luminescence, 30-36 h | Potency, µM (doses to about 46.1 µM), for the others: top-dose activity change, positive = activation, actives largely listed as activators | hit rate 2.8% among 210,000; note: % of control where 0% means no effect; nearly all actives have a fitted effect of over 55% in size
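HEK293 cells carry an SMN2 minigene-luciferase reporter in which exon 7 inclusion puts luciferase in frame. Cells were seeded at 2000 cells/well, attached for 10-12 hours, then exposed to compounds for 30-36 hours at 37C before ONE-Glo luminescence.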
uPA surface inh = inhibitors of cell surface uPA generation; Potency, µM (doses to about 38.3 µM), without a hit: at the highest dose activity change, negative = inhibition, most hits filed as inhibitors; hit rate 0.31% among 330,000; cell surface uPA generation assay, qHTS; active = well fitted inhibition curve with a large enough effect; inconclusive = small, poorly fitted or top-dose-only effect; inactive = no such curve, though single readings can be large or run the other way; tested in mouse RAW 264.7 cells; note: % is set by controls: 0 for no effect and ±100 for the full control effect; nearly all actives have a fitted effect of over 55% in size
ELG1 genotoxic = inducers of genotoxicity in HEK293T ELG1-luciferase cells; HEK293T ELG1-luciferase reporter, luminescence, 16 h; Potency, µM (highest dose often 46 µM), for the others: at the top dose activity change, positive = activation, actives largely listed as activators; hit rate 1.3% among 330,000; AID 504466; note: % of control where 0% means no effect; nearly all actives have a fitted effect of over 60% in size
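DMSO vehicle served as control against compound-treated ELG1-luciferase HEK293T cells; exposure lasted 16 hr at 37 °C and 5% CO2, followed by ONE-Glo luminescence detection after 30 min.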
NPC1 promoter act = NPC1 promoter activation | Huh7 NPC1 promoter luciferase reporter, 24 h | Potency, µM (doses to about 9.22 µM), for inactives: at the highest dose activation, most hits filed as activators | hit rate 2.4% among 320,000 | AID 485313; note: % of control where 0% means no effect; nearly all actives have a fitted effect of over 60% in size
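Cells: Huh7 expressing luciferase under the NPC1 promoter, 1500/well. Seeded 2 h, compound added, incubated 24 h at 37 °C. Luciferase reagent, 10 min ambient, then luminescence.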
Rab9 prom act = activates the Rab9 promoter; Huh7 Rab9 promoter-luciferase reporter, luminescence, 24 h; Potency, µM (doses to about 9.22 µM), without a hit: at the highest dose activation, negative = inhibition, actives largely listed as activators; hit rate 2.8% among 320,000; AID 485297; note: % of control where 0% means no effect; nearly all actives have a fitted effect of over 60% in size
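Huh7 cells stably carrying Rab9 promoter–luciferase reporter, plated 1500 cells/well, compound added after 2 h and incubated 24 h at 37 °C; luciferase luminescence then read after 10 min with detection reagent.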
FLuc counter = counter-screen for miR-21 project: firefly luciferase inhibitors or activators. P08659. purified FLuc, Km substrates, luminescence inhibition. Potency, µM (highest dose often 57.5 µM), without a hit: top-dose activity change, negative = inhibition, usual class: inhibitors. hit rate 6.9% among 360,000;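 note: plate controls were vehicle for no effect and reference inhibitor for full effect; nearly all actives have a fitted effect of over 55% in size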
Target sequence (P08659 whole entry, looked up): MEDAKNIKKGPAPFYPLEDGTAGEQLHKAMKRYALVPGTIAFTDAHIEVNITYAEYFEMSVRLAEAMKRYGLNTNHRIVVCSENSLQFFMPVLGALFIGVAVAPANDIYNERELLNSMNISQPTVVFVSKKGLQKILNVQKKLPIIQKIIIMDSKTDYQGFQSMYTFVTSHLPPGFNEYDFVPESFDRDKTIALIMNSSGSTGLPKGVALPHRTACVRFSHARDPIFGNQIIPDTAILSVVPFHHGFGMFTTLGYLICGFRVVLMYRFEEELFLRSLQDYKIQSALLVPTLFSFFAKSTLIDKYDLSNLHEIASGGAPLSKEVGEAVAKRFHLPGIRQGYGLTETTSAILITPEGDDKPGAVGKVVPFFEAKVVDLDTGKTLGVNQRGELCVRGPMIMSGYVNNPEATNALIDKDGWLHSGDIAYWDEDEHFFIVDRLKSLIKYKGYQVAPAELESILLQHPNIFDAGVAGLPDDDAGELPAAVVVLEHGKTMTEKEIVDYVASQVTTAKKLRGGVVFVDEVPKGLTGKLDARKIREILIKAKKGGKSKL
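Purified P. pyralis luciferase, 10 nM final, with Km-level 10 uM D-luciferin and 10 uM ATP in 50 mM Tris acetate pH 7.5, 10 mM Mg acetate, 0.01% Tween-20, 0.05% BSA; 6-point qHTS titration about 60 µM downward; luminescence read.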
An asterisk follows results filed as active; ? = inconclusive; nt = not tested or not shown; [ ] = another dose, or the depositor's remark. Most compounds without a hit are left out; they make up all but 7.3% or so of the library. Unless noted, calls come from the whole dose curve; as a rule, active = well fitted curve in the direction sought with a large enough effect; inconclusive = small, poorly fitted or top-dose-only effect, or another doubt; inactive = no such curve, though single readings can be large; an effect the other way counts as inactive or inconclusive. Potency is the fitted concentration of half-maximal effect.

SMILES	SMN2 splice enh	uPA surface inh	ELG1 genotoxic	NPC1 promoter act	Rab9 prom act	FLuc counter
COC(=O)c1c(C)[nH]c(C(=O)/C=C/c2cccc(Cl)c2)c1C	?	-0.9%	?	?	?	?
O=Nc1ccc(NOC(=O)c2ccccc2Br)cc1	11.4%	2.0%	1.5%	7.1%	-0.1%	0.239µM*
CCOc1ccc2nc(NC(=O)C3CCN(C(=O)c4ccco4)CC3)sc2c1	nt	3.7%	?	?	?	15.1µM*
COc1ccc(NC(=O)c2coc(=O)c3ccccc23)cc1OC	?	nt	nt	nt	nt	4.4%
COc1ccc(Nc2nnc(SCC(=O)N3CC(=O)Nc4ccccc43)s2)cc1	nt	-3.3%	-0.9%	14.1%	15.4%	8.49µM*
COC(=O)c1cc(=O)n(Cc2ccc(F)cc2)c(=Nc2ccccc2)s1	nt	7.08µM*	-4.2%	-1.9%	-2.6%	0.1%
NNC(=O)c1ccccc1OCc1ccccc1	nt	-10.6%	1.4%	-2.7%	-3.6%	-3.3%
O=C1Nc2ccccc2S/C1=C/NCc1ccccc1Cl	1.8%	-2.4%	1.3%	4.0%	12.3%	19µM*
CC(=O)Nc1cccc(C(=O)/C=C/c2ccc(N(C)C)cc2)c1	5.3%	-9.1%	?	2.2%	24.8%	2.69µM*
O=C(OCc1ccc(C(=O)c2ccccc2)cc1)c1cccc(-c2nnc(-c3ccccc3)o2)c1	?	nt	?	?	1.12µM*	10.7µM*
COc1ccc(NC(=O)COC(=O)c2c3c(nc4ccccc24)CCCC3)cc1Cl	-15.1%	-11.8%	-15.6%	0.8%	-11.8%	10.7µM*
O=C(N=C1SCC(=O)N1c1ccccc1Cl)c1ccccc1	12.6µM*	-3.0%	?	?	2µM*	?
COc1ccc(/C=C2\SC(=S)NC2=O)cc1OS(=O)(=O)c1ccc(NC(C)=O)cc1	18.5%	6.1%	-6.9%	-0.9%	-1.8%	26.9µM*
CC(C)CCN1C(=O)c2ccc(C(=O)Nc3ccccc3C(=O)O)cc2C1=O	nt	0.9%	3.9%	4.3%	-0.3%	21.3µM*
Nc1nc(CSC(=S)N2CCCCC2)nc(Nc2ccccc2)n1	?	2.8%	?	29.5%	?	26.9µM*
COc1ccc(CNC(=O)c2cnc3sc(N4CCC(C)CC4)nn3c2=O)c(OC)c1	nt	nt	nt	nt	nt	1.9%
Cc1ccc(CNC(=O)CCCn2c(=O)c3ccccc3n(CC(=O)Nc3ccc(C)cc3)c2=O)cc1	0.4%	nt	nt	nt	nt	0.3%
Cc1cccc(C)c1NC(=O)CN(C1CCCCC1)S(C)(=O)=O	nt	0.7%	-1.8%	-4.7%	-1.4%	-3.2%
CCc1ccc(NC(=O)C2=CC=CN3CCS(=O)(=O)N=C23)cc1	nt	-17.0%	7.5%	-0.5%	-6.0%	15.1µM*
CCCCn1c(SCC(=O)Nc2cccc(OC)c2)nc2ccc(N3CCOCC3)cc2c1=O	-1.3%	4.3%	-7.9%	-5.4%	-12.5%	-7.1%
CC(=NNC(=O)c1ccncc1)c1ccccc1Cl	nt	2.4%	nt	nt	nt	nt
O=C1c2ccccc2NC(c2ccccc2)N1/N=C/c1ccccc1 (configuration not stated)	25.1µM*	-11.9%	19.9%	2.51µM*	2.51µM*	?
COc1ccc(/C=C/C(=O)NC(=S)N2CCN(C)CC2)cc1	1.6%	-4.0%	12.1%	-1.8%	-0.6%	?
COC(=O)C1OC(=O)C2O[C@@]23[C@]2(C)C(OC(C)=O)CC4C(C)(C)C(=O)CC[C@]4(C)C2CC[C@@]13C (some centres not stated)	12.3%	nt	nt	nt	nt	nt
COc1ccc(-c2cc([C@H](O)C3CCCCN3)c3ccccc3n2)cc1 (some centres not stated)	-3.8%[9.22 µM]	nt	nt	nt	nt	nt
Cc1ccc(CSc2nnc(-n3c(=O)c(C#N)cc4c(=O)n5cc(C)ccc5nc43)s2)cc1	2.0%	nt	nt	nt	nt	-0.6%
CCn1c(Cc2ccccc2)nnc1SCC(=O)Nc1nnc(-c2ccccc2)s1	0.112µM*	-3.0%	15.9%	0.2%	-2.8%	?
Cc1cn2c(=O)cc(COC(=O)c3cccc(NC(=O)c4ccc(C(C)(C)C)cc4)c3)nc2s1	nt	nt	nt	nt	nt	0.757µM*
O=c1cc(-c2ccccc2)oc2c(O)c(O)ccc12	-70.6%	nt	nt	nt	nt	nt
